In publication PMC5540273 (PLoS ONE, 2017):
Where “and” joins values, the source holds several entries; their conditions need not be identical. Equal values may be shown once. Read-outs that look alike come from different tables or passages of the source.

What was measured:
TRKC = tested on: T1, TRKC; conditions: concentration: 1 μM, replicates: in singlicate, n = 1
T1 construct: gene NTRK3

TRPM6 = conditions: concentration: 1 μM, replicates: in singlicate, n = 1
TSSK1B = conditions: concentration: 1 μM, replicates: in singlicate; n = 1
TSSK3 = conditions: concentration: 1 μM, replicates: in singlicate, n = 1
TTK = conditions: concentration: 1 μM, replicates: in singlicate, n = 1
TXK = conditions: concentration: 1 μM, replicates: in singlicate; n = 1
[1] = tested on: TYK2(JH1domain-catalytic); conditions: concentration: 1 μM, replicates: in singlicate, n = 1
[2] = tested on: TYK2(JH2domain-pseudokinase); conditions: concentration: 1 μM, replicates: in singlicate, n = 1
TYRO3 = conditions: concentration: 1 μM, replicates: in singlicate; n = 1
ULK1 = conditions: concentration: 1 μM, replicates: in singlicate, n = 1
ULK2 = conditions: concentration: 1 μM, replicates: in singlicate, n = 1
ULK3 = conditions: concentration: 1 μM, replicates: in singlicate, n = 1
VEGFR2 = tested on: T2, VEGFR2; conditions: concentration: 1 μM, replicates: in singlicate, n = 1
T2 construct: gene KDR

VPS34 = tested on: T3, VPS34; conditions: concentration: 1 μM, replicates: in singlicate, n = 1
T3 construct: gene PIK3C3

VRK2 = conditions: concentration: 1 μM, replicates: in singlicate, n = 1
WEE1 = conditions: concentration: 1 μM, replicates: in singlicate; n = 1
WEE2 = conditions: concentration: 1 μM, replicates: in singlicate, n = 1
WNK1 = conditions: concentration: 1 μM, replicates: in singlicate, n = 1
WNK2 = conditions: concentration: 1 μM, replicates: in singlicate, n = 1
WNK3 = conditions: concentration: 1 μM, replicates: in singlicate, n = 1
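Note: KINOMEscan kinase panel screen.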

Nc1nc(-c2ccc3c(N)n[nH]c3c2)cc(N2CCC[C@@H](C(=O)Nc3ccccc3)C2)n1.O=C(O)C(F)(F)F.O=C(O)C(F)(F)F [GSK2288359]
%Inh (TRKC): 0%
%Inh (TRPM6): 34%
%Inh (TSSK1B): 0%
%Inh (TSSK3): 24%
%Inh (TTK): 0%
%Inh (TXK): 8%
%Inh [1]: 18%
%Inh [2]: 1%
%Inh (TYRO3): 0%
%Inh (ULK1): 9%
%Inh (ULK2): 3%
%Inh (ULK3): 13%
%Inh (VEGFR2): 18%
%Inh (VPS34): 0%
%Inh (VRK2): 0%
%Inh (WEE1): 8%
%Inh (WEE2): 0%
%Inh (WNK1): 11%
%Inh (WNK2): 6%
%Inh (WNK3): 14%

FC(F)(F)c1ccc(-c2cc(-c3c[nH]nc3-c3ccccn3)ccn2)cc1 [GW599550]
%Inh (TRKC): 14%
%Inh (TRPM6): 38%
%Inh (TSSK1B): 13%
%Inh (TSSK3): 7%
%Inh (TTK): 0%
%Inh (TXK): 0%
%Inh [1]: 20%
%Inh [2]: 21%
%Inh (TYRO3): 0%
%Inh (ULK1): 0%
%Inh (ULK2): 0%
%Inh (ULK3): 0%
%Inh (VEGFR2): 4%
%Inh (VPS34): 0%
%Inh (VRK2): 0%
%Inh (WEE1): 12%
%Inh (WEE2): 0%
%Inh (WNK1): 0%
%Inh (WNK2): 7%
%Inh (WNK3): 31%

CC(C)(C)OC(=O)NC1CCCN(c2cc(-c3ccc4c(N)n[nH]c4c3)nc(N)n2)C1 (centres unmarked) [GSK2286096]
%Inh (TRKC): 0%
%Inh (TRPM6): 39%
%Inh (TSSK1B): 0%
%Inh (TSSK3): 96.5%
%Inh (TTK): 0%
%Inh (TXK): 0%
%Inh [1]: 66%
%Inh [2]: 0%
%Inh (TYRO3): 0%
%Inh (ULK1): 1%
%Inh (ULK2): 0%
%Inh (ULK3): 0%
%Inh (VEGFR2): 0%
%Inh (VPS34): 0%
%Inh (VRK2): 0%
%Inh (WEE1): 17%
%Inh (WEE2): 0%
%Inh (WNK1): 6%
%Inh (WNK2): 70%
%Inh (WNK3): 8%

COc1ccc(NC(=O)Nc2ccc(C)c(-c3ccc(C(=O)Nc4ccncc4)cc3)c2)cc1 [GSK1398475]
%Inh (TRKC): 0%
%Inh (TRPM6): 0%
%Inh (TSSK1B): 10%
%Inh (TSSK3): 0%
%Inh (TTK): 0%
%Inh (TXK): 0%
%Inh [1]: 0%
%Inh [2]: 5%
%Inh (TYRO3): 0%
%Inh (ULK1): 0%
%Inh (ULK2): 0%
%Inh (ULK3): 0%
%Inh (VEGFR2): 0%
%Inh (VPS34): 0%
%Inh (VRK2): 0%
%Inh (WEE1): 34%
%Inh (WEE2): 11%
%Inh (WNK1): 4%
%Inh (WNK2): 0%
%Inh (WNK3): 2%

COc1ccc(Nc2nccc(N3CCC(NC(=O)c4cccc(NC(C)=O)c4)C3)n2)cc1 (centres unmarked) [GSK1379732]
%Inh (TRKC): 43%
%Inh (TRPM6): 0%
%Inh (TSSK1B): 14%
%Inh (TSSK3): 11%
%Inh (TTK): 8%
%Inh (TXK): 5%
%Inh [1]: 36%
%Inh [2]: 30%
%Inh (TYRO3): 0%
%Inh (ULK1): 0%
%Inh (ULK2): 0%
%Inh (ULK3): 11%
%Inh (VEGFR2): 0%
%Inh (VPS34): 22%
%Inh (VRK2): 41%
%Inh (WEE1): 5%
%Inh (WEE2): 7%
%Inh (WNK1): 0%
%Inh (WNK2): 11%
%Inh (WNK3): 0%

COc1cc2c(Nc3cccc(NC(=O)c4ccccc4)c3)ncnc2cc1OCCCN1CCOCC1 [GSK223810]
%Inh (TRKC): 0%
%Inh (TRPM6): 0%
%Inh (TSSK1B): 5%
%Inh (TSSK3): 17%
%Inh (TTK): 29%
%Inh (TXK): 0%
%Inh [1]: 0%
%Inh [2]: 0%
%Inh (TYRO3): 0%
%Inh (ULK1): 17%
%Inh (ULK2): 0%
%Inh (ULK3): 24%
%Inh (VEGFR2): 28%
%Inh (VPS34): 0%
%Inh (VRK2): 10%
%Inh (WEE1): 0%
%Inh (WEE2): 40%
%Inh (WNK1): 4%
%Inh (WNK2): 10%
%Inh (WNK3): 0%

Cl.c1ccc(Cn2ccc3cc(Nc4ncnc5ccccc45)ccc32)cc1 [GW275568]
%Inh (TRKC): 0%
%Inh (TRPM6): 32%
%Inh (TSSK1B): 0%
%Inh (TSSK3): 13%
%Inh (TTK): 9%
%Inh (TXK): 14%
%Inh [1]: 0%
%Inh [2]: 0%
%Inh (TYRO3): 0%
%Inh (ULK1): 1%
%Inh (ULK2): 0%
%Inh (ULK3): 9%
%Inh (VEGFR2): 16%
%Inh (VPS34): 0%
%Inh (VRK2): 0%
%Inh (WEE1): 12%
%Inh (WEE2): 14%
%Inh (WNK1): 5%
%Inh (WNK2): 18%
%Inh (WNK3): 27%

C[C@H]1CC[C@@H](C(=O)Nc2ccccc2)CN1c1cc(-c2ccc3c(N)n[nH]c3c2)nc(N)n1 [GSK2283293]
%Inh (TRKC): 11%
%Inh (TRPM6): 8%
%Inh (TSSK1B): 9%
%Inh (TSSK3): 12%
%Inh (TTK): 20%
%Inh (TXK): 0%
%Inh [1]: 0%
%Inh [2]: 27%
%Inh (TYRO3): 0%
%Inh (ULK1): 0%
%Inh (ULK2): 0%
%Inh (ULK3): 7%
%Inh (VEGFR2): 0%
%Inh (VPS34): 0%
%Inh (VRK2): 19%
%Inh (WEE1): 11%
%Inh (WEE2): 14%
%Inh (WNK1): 2%
%Inh (WNK2): 0%
%Inh (WNK3): 17%

COc1ccc(-c2nc3n(c2-c2ccncc2)CCC3)cc1 [SKF-104493]
%Inh (TRKC; 1 µM): 25% and 5%
%Inh (TRPM6; 1 µM): 0% and 3%
%Inh (TSSK1B): 0%
%Inh (TSSK3; 1 µM): 21% and 8%
%Inh (TTK; 1 µM): 30% and 0%
%Inh (TXK): 0%
%Inh ([1]; 1 µM): 7% and 0%
%Inh ([2]; 1 µM): 9% and 1%
%Inh (TYRO3): 0%
%Inh (ULK1; 1 µM): 7% and 0%
%Inh (ULK2; 1 µM): 13% and 0%
%Inh (ULK3; 1 µM): 13% and 0%
%Inh (VEGFR2; 1 µM): 15% and 0%
%Inh (VPS34; 1 µM): 28% and 20%
%Inh (VRK2; 1 µM): 7% and 0%
%Inh (WEE1): 0%
%Inh (WEE2; 1 µM): 13% and 0%
%Inh (WNK1; 1 µM): 27% and 0%
%Inh (WNK2; 1 µM): 0% and 21%
%Inh (WNK3; 1 µM): 33% and 16%

FC(F)(F)c1ccc(-c2nn3ncccc3c2-c2ccnc(Nc3cccc(C(F)(F)F)c3)n2)cc1 [GW828205]
%Inh (TRKC): 0%
%Inh (TRPM6): 0%
%Inh (TSSK1B): 0%
%Inh (TSSK3): 0%
%Inh (TTK): 0%
%Inh (TXK): 3%
%Inh [1]: 0%
%Inh [2]: 0%
%Inh (TYRO3): 0%
%Inh (ULK1): 0%
%Inh (ULK2): 0%
%Inh (ULK3): 0%
%Inh (VEGFR2): 0%
%Inh (VPS34): 8%
%Inh (VRK2): 0%
%Inh (WEE1): 5%
%Inh (WEE2): 11%
%Inh (WNK1): 0%
%Inh (WNK2): 0%
%Inh (WNK3): 0%
